USP1 inh = inhibitors of human USP1/UAF1 deubiquitinase; O94782; recombinant USP1/UAF1, Ub-Rhodamine cleavage fluorescence; Potency, µM (doses to about 57.1 µM), hits mostly inhibitors; 390,000 tested, 0.23% active; note: nearly all actives have a fitted effect of over 60% in size
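USP1/UAF1 complex at 1 nM was preincubated with compound for 15 min at room temperature, then Ub-Rho substrate (150nM final) was added. Fluorescence (480/540 nm) was read kinetically, 6 reads every 60 seconds.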
WRN helicase inh = inhibitors of human WRN helicase. Potency, µM (titrated, usually from 114 µM), actives largely listed as inhibitors. WRN helicase unwinding, fluorescent forked duplex, kinetic. Q14191. 360,000 tested, 0.46% active; note: nearly all actives have a fitted effect of over 55% in size
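WRN at 20 nM final preincubated with compound 15 min at room temperature; reaction started with 100 nM fluorophore/quencher forked duplex oligonucleotide and 2 mM ATP final. Unwinding followed kinetically by red fluorescence (ex 525, em 598 nm).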
PLK1 PBD inh = PLK1 (human) polo-box domain binding inhibition; AID 720504; Plk1 PBD binding of FITC phosphopeptide, fluorescence polarization; P53350; Potency, µM, hits mostly inhibitors; 360,000 tested, 2.8% active; note: series mostly up to about 57 µM; nearly all actives have a fitted effect of over 65% in size
Target sequence (P53350 whole entry, looked up, the tested form may be a part): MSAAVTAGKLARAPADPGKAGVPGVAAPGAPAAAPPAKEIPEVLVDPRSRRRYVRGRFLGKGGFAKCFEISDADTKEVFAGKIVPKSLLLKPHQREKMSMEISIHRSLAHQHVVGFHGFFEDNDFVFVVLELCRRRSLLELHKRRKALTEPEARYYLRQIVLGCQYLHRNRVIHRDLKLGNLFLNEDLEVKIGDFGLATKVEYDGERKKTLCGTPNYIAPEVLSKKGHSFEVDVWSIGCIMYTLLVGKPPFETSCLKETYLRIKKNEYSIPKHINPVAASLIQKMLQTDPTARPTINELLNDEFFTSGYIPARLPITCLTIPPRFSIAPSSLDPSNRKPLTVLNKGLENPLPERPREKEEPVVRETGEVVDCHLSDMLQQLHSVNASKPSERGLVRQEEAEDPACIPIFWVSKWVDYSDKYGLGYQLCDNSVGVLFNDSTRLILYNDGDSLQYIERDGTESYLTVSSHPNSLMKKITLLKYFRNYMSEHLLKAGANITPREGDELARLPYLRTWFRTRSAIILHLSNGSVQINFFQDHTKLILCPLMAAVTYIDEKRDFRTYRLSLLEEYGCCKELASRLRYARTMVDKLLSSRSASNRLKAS
USP2a inh = USP2a (human) protease inhibition. O75604. USP2 core, Ub-CHOP2 coupled fluorogenic reporter, 485/531. Potency, µM (series often up to 38.3 µM), hits mostly inhibitors. 330,000 tested, 0.01% active. AID 463254
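USP2 core (10nM final) preincubated 30min RT with compound in 20mM Tris-HCl pH 8.0, 2mM CaCl2, 2mM beta-mercaptoethanol, 0.05% CHAPS; 25nM Ub-CHOP2 plus 25nM reporter substrate added, fluorescence (Ex485/Em531) read after 60min.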
PI5P4K alpha inh = blocks human PI5P4K alpha kinase activity; 330,000 tested, 1.2% active; PI5P4Kalpha enzyme, ADP-Glo luminescence, 60 min; stronger effect = lower value; AID 652105; max response, %; P48426; active = max response of -50% or lower; inconclusive = between -30% and -50%; inactive = -30% or higher; note: value at the top dose of about 77 µM
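Single end-point luminescence (ADP-Glo) quantified ADP from PI5P4Kalpha turnover; ATP 5 microM final, 1 h at RT, 0.1% CHAPS and 0.28 mM EGTA in HEPES pH 7.4.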
A number is an active result; – = inactive; ? = inconclusive; · = no result shown; [ ] = dose if it differs, or a comment. Only some compounds are listed: those with a hit (about 3.3% of all), similar ones and a draw of the others. Unless noted, calls come from the whole dose curve; as a rule, active = well fitted curve in the direction sought with a large enough effect; inconclusive = small, poorly fitted or top-dose-only effect, or another doubt; inactive = no such curve, though single readings can be large; an effect the other way counts as inactive or inconclusive.

SMILES | USP1 inh | WRN helicase inh | PLK1 PBD inh | USP2a inh | PI5P4K alpha inh
CC(C)(Sc1ccc(CCN(CCCCC2CCCCC2)C(=O)NC2CCCCC2)cc1)C(=O)O | ? | – | 21.2µM | – | –
Cc1cc(Cl)ccc1NC(=O)C1CCN(c2nnc(-n3c(C)ccc3C)s2)CC1 | – | · | · | · | ·
COc1ccc2nc(NC(=O)c3ccc(S(=O)(=O)N4CCCC(C)C4)cc3)sc2c1 (stereo not given) | – | · | · | · | ·
O=C(Nc1nc(-c2ccccn2)cs1)c1cccc(S(=O)(=O)N2CCOCC2)c1 | ? | – | 19µM | – | –
COc1cc(/C=C2\SC(=Nc3ccccc3)NC2=O)cc(Cl)c1O | ? | ? | – | – | -104
COc1ccc(/C=C2/SC(=O)N(CC(O)Cn3c4ccccc4c4ccccc43)C2=O)cc1 (stereo not given) | – | – | 30µM | – | –
CSc1ccc(CCNC(=O)CCCn2c(=O)c3cccn3c3ccccc32)cc1 | – | · | · | · | ·
CCOc1ccc(NC(=O)Cn2c(=O)c(CNc3ccc(OC)cc3)cc3ccc(OC)cc32)cc1 | – | · | · | · | ·
COc1ccc(N2CCN(C(=O)Cn3cnc4nc5c(cc4c3=O)CCCC5)CC2)cc1 | – | · | · | · | ·
Cc1ccc(-n2ncc(C(=O)NCCc3ccsc3)c2C2CCN(C(=O)OC(C)(C)C)CC2)c(C)c1 | – | · | · | · | ·
Cn1c(=O)c(=O)n(C)c2cc(S(=O)(=O)NCc3ccc(Cl)cc3)ccc21 | – | – | 10.6µM | – | ?
COc1cc(C2Nc3cc(Cl)c(S(N)(=O)=O)cc3S(=O)(=O)N2)cc(OC)c1OC (stereo not given) | – | – | – | – | –
CCOc1ccc2nc(NC(=O)Nc3ccccc3)sc2c1 | – | – | – | ? | –
CC(N=Cc1cccc(O)c1O)c1ccccc1 (stereo not given) | ? | 32µM | ? | – | ·
CCCN(CCC)CCNC(=O)c1cc2c(=O)n(C)c3ccccc3c2n1C | – | – | 19µM | – | –
CNc1nc(N)c([N+](=O)[O-])c(NC2CCCCC2)n1 | – | – | – | – | –
Cc1[nH]nc2c1C(=O)CC(C)(C)C2 | – | – | – | – | –
CC(C)c1cnc2c(c1SCC(=O)c1ccccc1)c(=O)n(C)c(=O)n2C | – | · | · | · | ·
O=C(Nc1ccccc1C(=O)OCc1cc(=O)n2nc(C3CC3)sc2n1)c1cccc(F)c1 | – | · | · | · | ·
O=C(Nc1cc(-c2ccccc2)sc1C(=O)O)c1cccc(F)c1 | – | – | 30µM | – | –
Cc1cc(Cl)cc2sc(=S)[nH]c12 | – | – | 13µM | · | ?
CCOc1ccccc1-c1noc(CCCC(=O)Nc2cccc(C(F)(F)F)c2)n1 | – | · | · | · | ·
Cc1nc(Nc2cccc(C(F)(F)F)c2)nc2c1C(=O)CC(C)C2 (stereo not given) | – | – | – | – | –
Cc1ccccc1NC(=O)Cn1c(=O)n(Cc2ccco2)c(=O)c2cccnc21 | – | · | · | · | ·
CN1CCN(S(=O)(=O)c2ccc(NC(=O)c3ccccc3Cl)cc2)CC1 | – | – | – | – | –
SMILES | USP1 inh | WRN helicase inh | PLK1 PBD inh | USP2a inh | PI5P4K alpha inh
Fc1ccc(/C=N/n2cnn(Cc3ccccc3Cl)c2=S)cc1 | – | – | 23.8µM | – | –
CCCCC(=O)NC(=S)NNS(=O)(=O)c1ccccc1 | – | – | 11.9µM | – | –
CCOC(=O)CSc1nc(N)c(C#N)c(-c2ccc(OCC)cc2)c1C#N | – | – | – | – | ·
CC(=O)ON=C1C=CC(=C(C#N)c2ccccc2)C=C1 | · | ? | 2.4µM | · | ?
COC(=O)c1c(NC(=O)Cn2nc(C(F)F)cc2C(F)F)sc(C)c1C | – | – | 15µM | – | –
Cc1ccc(/C=C2/SC(=S)N(c3ccc(S(=O)(=O)Nc4nccs4)cc3)C2=O)cc1 | ? | ? | ? | ? | -68
COc1cccc2c1cc1c(=O)n(CC(=O)NCc3ccco3)nc(C)n12 | – | · | · | · | ·
COc1cc(/C=C/C(=O)c2c(O)cc(C)oc2=O)cc(OC)c1O | – | – | – | – | –
CCn1cnc2sc(-c3ccccc3)cc2c1=O | – | – | – | – | –
COc1ccc(CCNC(=O)CSc2nc3sc(C(=O)O)c(C)c3c(=O)[nH]2)cc1OC | – | – | – | – | -70.7
O=S1(=O)C=C(Sc2nc3ccccc3s2)c2ccccc21 | – | ? | 2.67µM | – | –
CN1/C(=C\C=O)C(C)(C)c2ccccc21 | – | – | – | – | –
O=C(NC1CCCc2ccccc21)c1cc(S(=O)(=O)N2CCOCC2)ccc1F (stereo not given) | – | – | – | – | –
Cc1ccc(NC(=O)C2CCCN(S(=O)(=O)c3cccs3)C2)c(C)c1 (stereo not given) | – | · | · | · | ·
Cc1cccc(N2C(=O)CC(Sc3nnc(C)s3)C2=O)c1 (stereo not given) | – | – | 30µM | – | –
CCCN(CCC)CCCNC(=O)c1nn(C)c2c1CS(=O)(=O)c1ccccc1-2 | – | · | · | · | ·
CC1(c2nnc(Cc3ccccc3)o2)CC(c2cccc([N+](=O)[O-])c2)=NO1 (stereo not given) | – | – | – | – | –
Cc1noc(NS(=O)(=O)c2ccc(NC(=O)c3cc(-c4ccccc4Cl)nc4ccccc34)cc2)c1C | – | – | 38µM | – | –
Cc1ccc(Cn2ccn(CC(=O)Nc3ccccc3C(F)(F)F)c(=O)c2=O)cc1 | – | · | · | · | ·
Cc1ccc(NC(=O)CSc2nc(NS(=O)(=O)c3ccccc3)cc(=O)[nH]2)cc1 | – | 50.1µM | – | – | ?
Cc1cc(S(=O)(=O)c2ccc(Cl)cc2)nc(S(=O)(=O)c2ccc(Cl)cc2)c1C#N | – | – | 2.67µM | · | –
O=C(CCS(=O)(=O)c1ccc(Br)cc1)NCCc1ccccc1 | – | ? | 30µM | – | –
O=C1S/C(=C\c2ccccc2)C(=O)N1CC(O)Cn1c2ccccc2c2ccccc21 (stereo not given) | – | – | – | – | –
Cc1cc(C(=O)OCC(=O)NC(C)C)c2ccccc2n1 | – | – | 12µM | – | ?
Nc1ccc(Br)c2c1C(=O)c1ccccc1C2=O | – | – | – | – | –
SMILES | USP1 inh | WRN helicase inh | PLK1 PBD inh | USP2a inh | PI5P4K alpha inh
S=c1[nH]c2cc3c(cc2[nH]1)OCCO3 | – | – | – | – | ?
c1ccc(Nc2nc(NCc3ccco3)c3ccccc3n2)cc1 | – | – | – | – | –
O=C(CN1N=C(c2ccc(Cl)cc2)CCC1=O)NCc1ccc(F)cc1 | – | · | · | · | ·
CCOC(=O)N1CCN(C(=O)c2ccc(CS(=O)(=O)c3ccc(OC)cc3)o2)CC1 | – | – | 27µM | – | –
CCc1ccc(NC(=O)CSc2nc(NS(=O)(=O)c3ccccc3)cc(=O)[nH]2)cc1 | – | – | – | – | –
N#C/C(=C\c1ccc([N+](=O)[O-])o1)C(=O)Nc1ccc(F)cc1 | – | ? | ? | – | -84.1
Cc1cc(C)cc(-n2c(C)cc(C(=S)N3CCOCC3)c2C)c1 | – | – | 18.9µM | – | –
CC1=C(C(=O)Nc2ccc(Cl)cc2)C(C(C)C)n2nc(SCc3ccc(Cl)cc3)nc2N1 (stereo not given) | – | · | · | · | ·
N#Cc1nc(-c2ccc(F)cc2)oc1N1CCCC1 | – | – | 15µM | – | –
O=C(CSc1nc2cc(S(=O)(=O)N3CCOCC3)ccc2o1)NC1CCCc2ccccc21 (stereo not given) | – | – | 6.7µM | – | –
COc1ccc(Cl)cc1NC(=O)N1CCN(Cc2cc(=O)n3nc(-c4ccccc4)sc3n2)CC1 | – | · | · | · | ·
Oc1cccc(/C=N\Nc2nncc(-c3ccccc3)n2)c1 | – | – | 21µM | – | –

Screening results deposited in PubChem by National Center for Advancing Translational Sciences (NCATS).
